This is an account of results in PubChem BioAssay (EPA / NIEHS).

Calls of active or inactive are those of the source. The calls were made as follows: active = hit-call score of the fitted dose curve at least 0.9, where 1 is the maximum; inactive = score below 0.9.

A short description of this assay: APR_HepG2_p53Act_1hr: Apredica 1-hour HepG2 Assay for p53 Activation (AID 2282671). The settings on record: high-content imaging, actives raise or lower the signal. On the procedure: APR_HepG2_1hr is a cell-based, multiplexed-readout assay that uses HepG2, a human liver cell line, with measurements taken at 1 hour after chemical dosing in a 384-well plate.APR_HepG2_p53Act_1hr is one of 10 assay component(s) measured or calculated from the APR_HepG2_1hr assay. It is designed to make measurements of dna content, a form of viability reporter, as detected with fluorescence intensity signals by HCS Fluorescent Imaging technology.Data from the assay component APR_HepG2_p53Act_1hr was analyzed into 1 assay endpoint. This assay endpoint, APR_HepG2_p53Act_1hr, was analyzed with bidirectional fitting relative to DMSO as the negative control and baseline of activity. Using a type of viability reporter, measures of protein for gain or loss-of-signal activity can be used to understand the signaling at the pathway-level as they relate to the gene TP53. Furthermore, this assay endpoint can be referred to as a primary readout, because this assay has produced multiple assay endpoints where this one serves a signaling function. To generalize the intended target to other relatable targets, this assay endpoint is annotated to the dna binding intended target family, where the subfamily is tumor suppressor.
Cells were treated with dimethyl sulfoxide (DMSO) as a solvent control at a final concentration of 0.5% v/v or with compounds in DMSO with a resulting final DMSO concentration of 0.5% v/v. Compound treatment was done at concentrations of 0.39, 0.78, 1.56, 3.12, 6.24, 12.5, 25, 50, 100, and 200 uM in duplicate on each plate. Cells were treated with compounds for 1, 24, or 72 hr. Carbonyl […] m-chloro-phenylhydrazone (CCCP) and taxol were used as positive controls for mitochondrial function and cytoskeletal stability, respectively; DMSO served as the negative control for this experiment. Cells were fixed by the direct addition of 50 uL formaldehyde in Hank's Balanced Salt Solution (HBSS) to a final concentration of 3.7%. After incubation in the fixation medium for 30 min at room temperature (293-298 K), cells were rinsed twice with HBSS and treated with cell permeabilization buffer (16 uL of 0.5% Triton X-100) for 10 min at room temperature (293-298 K) before labeling. For mitochondrial membrane potential and mitochondrial measurements, pre-fixed cells were incubated with 50 uL of MitoTracker Red CMXRos (Invitrogen) at a concentration of 250 nM for 30 min before fixation. In the remaining cases, post-fixed cells were labeled by incubation with a multiplexed mixture of primary antibodies in HBSS for 60 min at room temperature (293-298 K) to detect immunoreactivity of c-Jun (1:500), phospho-histone H3 (1:100), phospho-histone H2A.x (1:200), p53 (1:400), alpha-tubulin (1:200) and Hoechst 33342 (2 ug/mL). Cells were labeled for multiplexed imaging on two separate plates: a) Hoechst 33342, MitoTracker Red, phospho-histone H3, and alpha-tubulin, and b) Hoechst 33342, phospho-histone H2A.x, and c-Jun. A final rinse with HBSS (50 uL) was performed before analysis. The primary and secondary antibodies for the proteins were phospho-histone H3 (rabbit anti-phospho-histone H3 and FITC-donkey anti-rabbit IgG), phospho-histone H2A.x (mouse anti-phospho-histone H2A.x and FITC-donkey anti-mouse IgG), c-Jun (rabbit anti-phospho-c-Jun and Cy3-donkey anti-rabbit IgG), p53 (sheep anti-p53 and Cy5-donkey anti-sheep IgG), alpha-tubulin (mouse anti-alpha-tubulin and Cy5-donkey anti-mouse IgG). These antibodies are available as the CellCiphr HepG2 assay kit (Millipore).Digital images of each well were captured using a Cellomics ArrayScan VTI (Thermo Scientific Cellomics) (0.8 NA objective, 0.63x optical coupler, and XF-93 filter set) at 20x magnification. The images were acquired using the autofocus feature of the ArrayScan instrument, which entails the following steps. First, the camera focuses on channel 1 (Hoechst 33342), where nuclei are identified. Second, a Z offset of 1 um is used for capturing mitochondria (MitoTracker Red). […]
Turning to `O=C1c2ccccc2C(=O)N1SC(Cl)(Cl)Cl`, the result was inactive.

In the case of `CC(C)(C)C(O)/C(=C\c1ccc(Cl)cc1Cl)n1cncn1` (stereo not given), the outcome was inactive.

On to `CCC(C)(C)C(=O)OC1=C(c2ccc(Cl)cc2Cl)C(=O)OC12CCCCC2`, for which the result was inactive.

`CCN(CC)C(=O)SCc1ccc(Cl)cc1`: the outcome was inactive.

As to `COc1cc(OC)nc(NC(=O)NS(=O)(=O)c2cc(NC=O)ccc2C(=O)N(C)C)n1`, the outcome was inactive.

Turning to `CC(C)OC(=O)Nc1cccc(Cl)c1`, the compound was called inactive.

In the case of `O=C(Nc1ccccc1)Nc1cnns1`, the call was inactive.

As to `CCC(C)(NC(=O)c1cc(Cl)c(C)c(Cl)c1)C(=O)CCl` (stereo not given), the call was inactive.

In the case of `CCc1ccc(C(=O)NN(C(=O)c2cc(C)cc(C)c2)C(C)(C)C)cc1`, the result was inactive.

As for `OCCOc1ccccc1`, the outcome was inactive.

For `CCOc1nc(NC)nc(NC(=O)NS(=O)(=O)c2ccccc2C(=O)OC)n1`, the compound was called inactive.

As to `[2H]C1([2H])[n+]2ccccc2-c2cccc[n+]2C1([2H])[2H]`, the result was inactive.

For `O=C(O)C(F)(F)C(F)(F)C(F)(F)C(F)(F)C(F)(F)C(F)(F)C(F)(F)F`, the outcome was inactive.

Regarding `CC(C)N(C(=O)COc1nnc(C(F)(F)F)s1)c1ccc(F)cc1`, the outcome was inactive.

As to `CN1CSC(=S)N(C)C1`, the compound was called inactive.

With `O=S(=O)(O)C(F)(F)C(F)(F)C(F)(F)C(F)(F)C(F)(F)C(F)(F)C(F)(F)C(F)(F)F`, the outcome was inactive.

As to `CCOCN(C(=O)CCl)c1c(C)cccc1CC`, the compound was classed as inactive.

In the case of `O=S1OCC2C(CO1)C1(Cl)C(Cl)=C(Cl)C2(Cl)C1(Cl)Cl` (stereo not given), the result was inactive.

Consider `CC[C@H](C)[C@H]1O[C@]2(C=C[C@@H]1C)C[C@@H]1C[C@@H](C/C=C(\C)[C@@H](O[C@H]3C[C@H](OC)[C@@H](O[C@H]4C[C@H](OC)[C@@H](O)[C@H](C)O4)[C@H](C)O3)[C@@H](C)/C=C/C=C3\CO[C@@H]4[C@H](O)C(C)=C[C@@H](C(=O)O1)[C@]34O)O2` (tested in a mixture with another compound), for which the compound was called inactive.

For the compound `CNC(=O)Oc1cccc(N=CN(C)C)c1`, the result was inactive.

As to `C[C@H]1[C@H](c2ccc(Cl)cc2)SC(=O)N1C(=O)NC1CCCCC1`, the outcome was inactive.

Take `COP(=S)(OC)Oc1ccc([N+](=O)[O-])cc1`: the compound was classed as inactive.

Consider `O=C(O)COc1ccc(Cl)cc1Cl`, for which the call was inactive.

In the case of `Cc1cc(C)nc(NC(=O)NS(=O)(=O)c2ccccc2C(=O)OC2COC2)n1`, the result was inactive.

For `CCCN(CCOc1c(Cl)cc(Cl)cc1Cl)C(=O)n1ccnc1`, the call was inactive.

Consider `O=[N+]([O-])c1c(Cl)c(Cl)c(Cl)c(Cl)c1Cl`, for which the compound was classed as inactive.

As to `CC1(C)C(C=C(Cl)Cl)C1C(=O)OC(C#N)c1ccc(F)c(Oc2ccccc2)c1` (stereo not given), the call was inactive.

`N#Cc1c(Cl)c(Cl)c(Cl)c(C#N)c1Cl`: the compound was classed as inactive.

Regarding `COC(=O)c1ccccc1S(=O)(=O)NC(=O)Nc1nc(C)nc(OC)n1`, the result was inactive.

Turning to `Oc1ccc(Cl)cc1Cc1ccccc1`, the result was inactive.

Turning to `CCS(=O)(=O)c1cccnc1S(=O)(=O)NC(=O)Nc1nc(OC)cc(OC)n1`, the compound was classed as inactive.

In the case of `COC(=O)c1ccccc1S(=O)(=O)NC(=O)N(C)c1nc(C)nc(OC)n1`, the result was inactive.

Turning to `Oc1cc(Cl)ccc1Oc1ccc(Cl)cc1Cl`, the result was inactive.

Regarding `O=C(O)CCCOc1ccc(Cl)cc1Cl`, the compound was classed as inactive.

For the compound `CNC(=O)Oc1ccccc1OC(C)C`, the result was inactive.

As to `CC(C)(C)C(O)C(Oc1ccc(Cl)cc1)n1cncn1` (stereo not given), the result was inactive.

In the case of `COC(=O)c1ccccc1CS(=O)(=O)NC(=O)Nc1nc(OC)cc(OC)n1`, the call was inactive.

As to `COc1nn(CSP(=S)(OC)OC)c(=O)s1`, the compound was called inactive.

Consider `CC1(c2ccc(Oc3ccccc3)cc2)OC(=O)N(Nc2ccccc2)C1=O` (stereo not given), for which the call was inactive.

For `COP(=S)(OC)Oc1ccc(SC)c(C)c1`, the compound was classed as inactive.
